From PubChem
Most compounds without a hit are left out; they make up all but 3.8% or so of the library.
NLRP3 yeast inh – inhibitors of NALP3 inflammasome in yeast; Yeast reconstituted NLRP3/ASC/caspase-1, beta-gal luminescence, 24 h; inhibition, % at 10 µM; 330,000 tested, 0.39% active; AID 2825;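 active means inhibition of 50% or more; inactive means inhibition below 50%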
Yeast superoxide – lowers age-related superoxide in aged yeast cells. S. cerevisiae aged cells, superoxide DHE fluorescence; stronger effect = lower value. superoxide response (% of plate mean), % at 10 µM. 330,000 tested, 0.18% active. AID 2690;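 active means superoxide response under a set limit, about three screen SD below normal, cut at about 65% in these data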;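 further: yeast aged for seven days with compound at 30 °C before DHE staining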
tim10-1 inh – tim10-1 yeast growth inhibition. S. cerevisiae tim10-1 ts strain growth, BacTiter-Glo, 24 h. inhibition, % at 20 µM. 330,000 tested, 2.2% active;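 active means inhibition of at least 40%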;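 further: mutant grown at 25 °C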
TIM10 inh – inhibits growth of TIM10 yeast strain; S. cerevisiae TIM10 strain growth, BacTiter-Glo luminescence, 24 h; inhibition, % at 10 µM; 330,000 tested, 1.4% active; AID 463195;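 active means inhibition of 40% or more at the single tested concentration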;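 further: wild-type TIM10 isogenic control strain grown at permissive 25 °C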
tim23-1 inh – inhibits growth of tim23-1 mutant yeast; S. cerevisiae tim23-1 growth, BacTiter-Glo luminescence, 24 h; inhibition, % at 20 µM; 330,000 tested, 1.3% active; AID 463212;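 active means growth inhibition of the mutant yeast at or above 50%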;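 further: temperature-sensitive mutant grown at 25 °C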
tim10-1 conf – confirmation of tim10-1 mutant yeast growth inhibitors; shares compounds with tim10-1 inh; S. cerevisiae tim10-1 ts strain growth, BacTiter-Glo, 24 h; inhibition, % at 20 µM; 7,400 tested, 56% active;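 active means inhibition of yeast growth at or above a set limit in either of two repeat tests at 20 µM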;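 further: tim10-1 mutant grown at permissive 25 °C to find synthetic lethal compounds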
Hits are given with their value; – = inactive; · = no result shown.

SMILES	NLRP3 yeast inh	Yeast superoxide	tim10-1 inh	TIM10 inh	tim23-1 inh	tim10-1 conf
Cc1ccc(CN(C(=O)c2ccc(Cl)c([N+](=O)[O-])c2)C2CCS(=O)(=O)C2)o1 (configuration not stated)	–	–	–	–	–	·
Nc1c(C(=O)NCc2ccc(F)cc2)c2nc3ccccc3nc2n1CCCN1CCOCC1	–	–	60	–	–	–
COc1ccc(OC)c(-c2cc(C(=O)Nc3c(C)nn(Cc4ccccc4)c3C)no2)c1	–	–	41	–	–	–
CCOC(=O)NC(Nc1ccc(OC)cc1)(C(F)(F)F)C(F)(F)F	–	–	–	–	–	·
Clc1ccc(C2CSc3c4ncnc-4ncn32)cc1 (configuration not stated)	–	–	–	–	–	·
Cc1ccc(NC(=S)NNC(=O)CSc2nnc(-c3ccc(Cl)cc3)n2C2CCCCC2)cc1	–	–	42	–	–	35
COc1cc(SC#N)ccc1N=Cc1c(C)[nH]n(-c2ccc(Cl)cc2)c1=O	–	–	41.6	–	–	–
CCCc1sc(N)nc1-c1ccc(Cl)cc1	–	–	43	–	–	–
COc1ccc(OC[C@@H](O)CNC(=O)c2cccc3c2C(=O)c2ccc(Cl)cc2S3(=O)=O)cc1	–	–	–	–	–	·
O=C(Oc1ccc(Br)cc1C(=S)N1CCCCC1)c1cc([N+](=O)[O-])cc([N+](=O)[O-])c1	–	–	51.1	–	–	–
Cc1ccn2c(Nc3ccc4c(c3)OCO4)c(-c3ccccn3)nc2c1	–	–	–	–	–	·
COc1ccc(-c2cc(-c3ccccc3)c(C#N)c(S(C)=O)n2)cc1 (configuration not stated)	–	–	45	–	–	30
CNc1nc(Cl)nc(NC(C)(C)C)n1	–	–	–	–	–	·
S=c1[nH]c(-c2ccccc2)cn1/N=C/c1ccccc1Br	–	–	42	–	–	–
Cc1nonc1C(=O)N/N=C/c1ccc(O)cc1O	–	–	46	–	–	–
CN1CCc2c(sc3c2c(=O)n(-c2ccccc2)c2n[nH]c(=S)n32)C1	–	–	–	–	–	·
Cc1ccc2c(C)nc(N/C(N)=N/S(=O)(=O)c3ccc([N+](=O)[O-])cc3)nc2c1	–	–	41.5	–	–	–
COc1cccc2sc3ccc(C#CC4(O)CCCCC4)cc3c(=O)c12	–	–	40.9	–	–	–
Cc1ccccc1N=C1SCCN1C(=O)CN1C(=O)NC2(CCCC2)C1=O	–	–	–	–	–	·
Fc1ccccc1NC(=S)NCc1ccccc1	–	–	–	–	–	·
CS/C(N)=N/N=C/c1cc(C)ccc1O	–	–	–	–	–	·
Nc1ccc(Cl)c(S(=O)(=O)Nc2ccc(Cl)cc2)c1	–	–	–	–	–	·
C=C(C)C1CC=C(C)/C(=N/NC(=S)Nc2ccccc2)C1 (configuration not stated)	–	–	41	–	–	–
C=C(C)C1CC=C(C)/C(=N/NC(=O)c2ccc(NC(=O)c3cccc(C)c3)cc2)C1 (configuration not stated)	–	–	–	–	–	·
Cc1ccc(C)c(NC(=S)NNC(=O)c2csc(C(C)C)c2)c1	–	–	40.2	–	–	34.1
SMILES	NLRP3 yeast inh	Yeast superoxide	tim10-1 inh	TIM10 inh	tim23-1 inh	tim10-1 conf
CC(=O)Nc1ccc(NC(=O)CNC(=O)c2cccc(C)c2)cc1	–	–	–	–	–	·
C/C(CC(=O)Nc1ccc(N(C)C)cc1)=N\NC(=O)c1ccc(C(C)(C)C)cc1	–	–	53	–	–	33
Oc1c(Br)cc(/C=N/n2c(-c3ccccc3)n[nH]c2=S)c(Br)c1O	·	–	·	·	·	·
Cn1nc(-c2ccccc2)c(C(=O)Nc2ccc(C(F)(F)F)cc2)c1Cl	–	–	–	–	–	·
COc1ccccc1C(=O)NNC(=O)C1CCN(C(=O)OC(C)(C)C)CC1	–	–	–	–	–	·
CSc1ccc(C2NN=C(c3ccccc3)S2)cc1 (configuration not stated)	–	–	–	–	–	·
CCCNC(=O)c1ccc(Cl)cc1Cl	–	–	97	–	–	–
N#Cc1c(-c2ccccc2)cc(-c2ccccc2)nc1Br	–	–	–	–	–	·
O=C1[C@H]2[C@@H](C(=O)N1c1cc(Cl)cc(Cl)c1)[C@]1(C(=O)Nc3ccccc31)N1CCC[C@@H]21	–	–	44.6	–	–	–
Cc1cc(Nc2ccc3c(c2)OCCO3)c2cc(Cl)ccc2n1	–	–	–	–	–	·
COc1nc(OC)nc(Oc2ccc(Cl)cc2[N+](=O)[O-])n1	–	–	–	–	–	·
COc1ccc(Cl)c2sc(N(CCN(C)C)C(=O)c3ccc4c(c3)OCCO4)nc12	–	–	–	–	–	·
CCN(C(=O)COC(=O)c1ccccc1OCc1ccc(Cl)cc1)C1CCS(=O)(=O)C1 (configuration not stated)	–	–	–	–	–	·
O=c1c2cnn(-c3ccccc3)c2nc(-c2ccco2)n1-c1ccccc1	–	–	–	–	–	·
Cn1c(SC2=CS(=O)(=O)c3ccccc32)nc2ccccc21	–	–	44	–	–	–
CC(=O)C1=NN(c2ccccc2)C(c2ccc3c(c2)OCO3)N1c1ccc(N2CCOCC2)cc1 (configuration not stated)	–	–	–	–	–	·
Cc1ccc(N/C(=N/S(=O)(=O)c2cccs2)c2ccccc2)c(C)c1	–	–	46	–	–	–
CCOP(=O)(OCC)C(Nc1ccc(OC)cc1)c1ccco1 (configuration not stated)	–	–	–	–	–	·
CCCCCn1c(-c2ccco2)nc2nc3ccccc3nc21	–	–	–	–	–	·
Cc1ccc(C)c(S(=O)(=O)N2CCN(C(=O)C3CCN(c4ncnc5sc(C)c(C)c45)CC3)CC2)c1	–	–	47	–	–	–
Cc1ccccc1/C=C/C(=O)c1ccc([N+](=O)[O-])o1	–	–	67	–	–	71
Cc1nc(N2CCCCC2)c2c(C)c(C(=O)Nc3ccc4c(c3)OCCO4)sc2n1	–	–	46	–	–	31
N/C(=N\OC(=O)CC(c1ccccc1)c1ccccc1)c1cccnc1	–	–	47.1	–	–	61.4
COC(=O)C1=C(C)N=c2s/c(=C3\C(=O)Nc4ccccc43)c(=O)n2C1c1ccccc1 (configuration not stated)	–	·	40	–	–	–
CC1Cc2ccccc2N1C(=S)NC(=O)c1ccco1 (configuration not stated)	–	–	40	–	–	36
O=C(CNc1ccc2ccccc2c1)N/N=C/c1ccc(C(=O)O)cc1	–	–	–	–	–	·
CC(C)C(=O)NC(=S)N(Cc1ccccc1)Cc1ccccc1	–	–	41	–	–	–
N/C(=N\OC(=O)c1cc(Cl)ccc1Cl)c1cccnc1	–	–	41	–	–	–
COc1ccc(NC(=S)/N=C(\N)Nc2nc(C)c3ccc(C)cc3n2)cc1	–	–	40.2	–	–	–
CN1C(=O)C2(c3ccccc31)N(C)CC(c1ccccn1)C21SC(=S)N(Cc2ccco2)C1=O (configuration not stated)	–	–	47.3	–	–	–
